# Screening data: PubChem, The Scripps Research Institute Molecular Screening Center
# LYPLA2 counter – blocks human lysophospholipase 2, a PME1 counter-screen; 0.38% of 320,000 active; recombinant LYPLA2, FP-Rh probe fluorescence polarization; inhibition, % at 5.9 µM; O95372;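 active means inhibition above the screen-wide mean plus 3 SD, limit set per campaign, cut at about 26% in these data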;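 further: 0% = LYPLA2 with DMSO and 100% = wells lacking LYPLA2 enzyme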
# Fam108B counter – Fam108B inhibition, counter-screen for RBBP9 inhibitors; 0.33% of 300,000 active; inhibition, % at 9.51 µM; recombinant Fam108B, FP-Rh probe fluorescence polarization;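 active means inhibition above the screen mean inhibition plus 3 SD, computed separately per campaign, cut at about 18% in these data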;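 further: inhibitors lower polarization as less probe binds the enzyme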
# LYPLA1 counter – counter-screen for PME1 inhibitors: inhibitors of human LYPLA1; AID 2174; recombinant LYPLA1, FP-Rh probe fluorescence polarization; inhibition, % at 5.9 µM; O75608; 0.16% of 320,000 active;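 active means inhibition above the mean of all tested compounds plus 3 SD, set per campaign, cut at about 14% in these data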;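 further: inhibitors block serine hydrolase probe labeling of LYPLA1 so polarization falls; 0% = enzyme with DMSO and 100% = wells lacking LYPLA1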
# Target sequence (O75608 whole entry, looked up): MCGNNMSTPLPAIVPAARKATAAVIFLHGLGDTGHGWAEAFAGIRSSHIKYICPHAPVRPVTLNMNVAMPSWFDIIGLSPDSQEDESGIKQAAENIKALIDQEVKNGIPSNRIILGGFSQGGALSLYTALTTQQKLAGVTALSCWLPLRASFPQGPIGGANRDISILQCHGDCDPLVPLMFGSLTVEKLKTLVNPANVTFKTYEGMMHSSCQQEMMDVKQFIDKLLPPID
# GSTO1 counter – counter-screen for RBBP9 inhibitors: inhibitors of human GSTO1; 1.1% of 300,000 active; inhibition, % at 5.96 µM; recombinant GSTO1, activity-based probe fluorescence polarization;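 active means inhibition above the campaign mean inhibition plus 3 SD, cut at about 35% in these data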;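 further: 0% = GSTO1-1 with DMSO and 100% = wells lacking GSTO1-1 enzyme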
# Target sequence (P78417 whole entry, looked up): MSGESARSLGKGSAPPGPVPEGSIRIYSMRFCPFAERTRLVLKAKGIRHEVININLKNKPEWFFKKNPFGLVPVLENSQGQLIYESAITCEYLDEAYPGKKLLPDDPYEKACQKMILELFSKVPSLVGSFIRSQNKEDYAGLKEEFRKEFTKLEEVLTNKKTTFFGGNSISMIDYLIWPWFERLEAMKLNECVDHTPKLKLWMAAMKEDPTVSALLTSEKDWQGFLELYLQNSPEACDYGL
# PAD4 inh – inhibitors of human PAD4. Q9UM07. recombinant PAD4, RCA probe fluorescence polarization. inhibition, % at 6.36 µM. 0.41% of 330,000 active. AID 485272;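 active means percent inhibition above a cutoff equal to the mean of all tested compounds plus 3 SD, cut at about 15% in these data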;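 further: 0% = PAD4 with RCA probe and DMSO and 100% = probe without PAD4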
# PME-1 primary – blocks human protein phosphatase methylesterase 1; Q9Y570; recombinant PME-1, FP-Rh probe fluorescence polarization; inhibition, % at 5.9 µM; 0.53% of 320,000 active; AID 2130;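 active means inhibition above the campaign mean of all compounds plus 3 SD, cut at about 26% in these data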;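 further: competitive labeling of PME-1 active site by serine hydrolase directed probe; 0% = PME-1 with DMSO and 100% = wells lacking PME-1 enzyme; inhibitors block probe labeling so polarization falls and inhibition rises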
# PAD4 confirm – PAD4 (human) inhibition, confirmed; shares compounds with PAD4 inh; recombinant PAD4, RCA probe fluorescence polarization; inhibition, % at 6.36 µM; 28% of 1,200 active;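 active means mean inhibition across replicates above the hit cutoff set by the earlier primary screen, cut at about 15% in these data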;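 further: inhibitors block active-site labeling by the probe so polarization falls; 0% = PAD4 with probe and DMSO and 100% = probe without PAD4 enzyme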
# The depositor's hits bear a star; x = no result shown. The list is not random: actives were taken first. Their share in the collection is about 1.7%.
SMILES,LYPLA2 counter,Fam108B counter,LYPLA1 counter,GSTO1 counter,PAD4 inh,PME-1 primary,PAD4 confirm
CCC(C)C(NC(=O)c1ccccc1)C(=O)Nc1ccc(S(=O)(=O)Nc2cc(C)nc(C)n2)cc1 (centres undefined),2,x,3,x,2,7,x
Clc1ccc(-c2ccc(C=Nc3ccc(N4CCOCC4)cc3)o2)cc1,7,5,4,30,31*,8,6
CCC1OC2(C)OC(=N)C1(C#N)C(C#N)(C#N)C2c1ccccc1 (centres undefined),14,11,9,13,15*,11,-1
COc1ccc(N2CCN(C(=O)CCC(=O)N3CC(C)Oc4ccc(C)cc43)CC2)cc1 (centres undefined),9,6,4,2,1,3,x
COc1cccc(N2CCN(C(=O)c3cn(Cc4ccccc4)nc3-c3cccnc3)CC2)c1,20,x,12,x,21*,11,0
Cc1ccc(CC(=O)N2CCN(c3cccc(C(F)(F)F)c3)CC2)cc1,4,-2,-1,1,0,1,x
CC(=O)c1c(C)[nH]c(C(=O)COC(=O)Cc2ccccc2F)c1C,x,x,x,x,-5,x,x
O=C(C[C@H]1C/C=C\C[C@@H](Cc2ccc(F)cc2)C(=O)O[C@H](c2ccccc2)CNC1=O)NCCO,x,x,x,x,4,x,x
COc1ccc2c(c1)C(=O)C(=O)N2CCS(=O)(=O)c1ccccc1,12,1,7,6,1,0,x
C=CCNCc1ccccc1[N+](=O)[O-],-5,2,-1,10,3,2,x
CC(=O)C1[C@H](N(C)C)CC2C3CC=C4CC(O)CC[C@]4(C)C3CC[C@@]21C (some centres undefined),4,3,1,2,-4,0,x
Cc1nn(Cc2ccccc2)c2c1C(c1cccnc1)C(C#N)=C(N)O2 (centres undefined),-5,0,-2,16,0,1,x
CCOc1cc(N2CCOCC2)c(OCC)cc1NC(=O)CSc1ncccc1C(=O)O,x,x,x,x,39*,x,2
O=C(Cn1cc(C(F)(F)F)ccc1=O)NCCc1ccc(Cl)cc1Cl,-3,0,1,-6,2,3,x
O=C(NCC1CCCO1)c1ccc(C(=O)NCC2CCCO2)cc1 (centres undefined),-5,0,-3,-12,-2,5,x
CCNC(=S)NNC(=O)c1csc(C)c1,3,2,2,5,93*,-3,5
O=C1C=C(O)C(n2cncn2)C(c2ccc3c(c2)OCO3)C1 (centres undefined),7,12,-3,9,4,0,x
COCCNC(=O)C1(C(F)(F)F)CC(CCCO)CCCO1 (centres undefined),-2,-6,2,0,-1,4,x
CC1(C)c2ccccc2N2CCC(=O)NC21/C=C/c1ccco1 (centres undefined),-9,-6,-3,4,17*,-14,-3
COc1ccc(OC)c(/C=N/Nc2nncn2/N=C/c2cc(OC)ccc2OC)c1,-3,7,1,12,21*,3,4
NC(=O)c1sc2nc3c(c(-c4ccco4)c2c1N)CCC3,4,11,-4,10,1,12,x
COC(=O)c1ccccc1S(=O)(=O)NNC(=O)Nc1ccccc1,4,-1,-1,3,2,2,x
CCN(c1cccc(C)c1)S(=O)(=O)c1cc(CN2C(=O)c3cccnc3C2=O)ccc1OC,1,0,-4,-4,2,5,x
Nc1ccc(N2CCN(CCCCN3C(=O)C4CCCN4C3=O)CC2)cc1 (centres undefined),29*,-1,7,10,65*,9,8
FC(F)Oc1ccc(-c2csc(NNC3=NCCCCC3)n2)cc1,-2,4,0,15,19*,3,4
SMILES,LYPLA2 counter,Fam108B counter,LYPLA1 counter,GSTO1 counter,PAD4 inh,PME-1 primary,PAD4 confirm
Nc1ccccc1C(=O)NC1CCCNC1=O (centres undefined),8,4,0,4,29*,-2,1
COc1ccc(CCNC(=O)C(=O)NCC2OCCN2S(=O)(=O)c2ccc(OC)c(OC)c2)cc1OC (centres undefined),0,-1,0,4,-1,0,x
C[C@]12CC[C@@H]3c4ccc(O)cc4CC[C@H]3[C@@H]1CC[C@@H]2O,5,-3,2,2,-5,0,x
Cn1nc2c3ccccc3n(Cc3ccccc3)c2nc1=S,4,-2,-1,0,-3,1,x
Cc1cc([N+](=O)[O-])nn1CCCC(=O)Nc1ccc2c(c1)OCO2,2,1,-1,1,15*,6,0
CN(C)CCCNc1cn[nH]c(=O)c1Cl,-2,-3,-2,-5,60*,2,3
COC(=O)CCC(=O)OC1(C)C(=O)C=C2C=C(C3CC3)N(Cc3ccc(OC)cc3)C=C2C1=O (centres undefined),2,-1,1,21,2,3,x
c1cc2c(cc1C1=NNC(=NC3CC3)SC1)OCCO2,1,-2,0,13,41*,0,7
CC(=O)Nc1ccc(C(=O)N(C)C(C(=O)Nc2ccc(C)cc2)c2ccccn2)cc1 (centres undefined),5,1,0,6,4,0,x
Cc1ccc(-c2nn(-c3ccccc3)cc2C=O)o1,2,4,-2,5,17*,1,2
Cc1ccc2sc(C)[n+](CCCS(=O)(=O)[O-])c2c1,-3,5,-1,2,17*,-5,-2
CC(=O)c1ccc(NC(=S)Nc2ccc(N3CCOCC3)cc2)cc1,0,4,-1,24,20*,3,2
CSc1ccccc1NC(=O)Cc1ccccc1[N+](=O)[O-],-2,-5,-1,0,-2,-5,x
S=C(NCc1ccco1)Nc1cccc(Cl)c1,5,-7,-6,4,163*,-6,0
C=CCNC(=S)NC(CC(=O)OC)c1ccc2c(c1)OCO2 (centres undefined),16,2,4,2,3,4,x
